{"source": "the OligoGym collection", "data": [{"target": "GHDC", "assay": "pooled miR-30 sensor sort-seq; sequence = guide strand", "settings": "shRNA", "values": [{"sequence": "ATTGTAGGCACCAACCACTCGC", "sensor-assay potency score (higher = more potent)": 0.0645}, {"sequence": "AGAAGTTCGACAGCCGTCCCAG", "sensor-assay potency score (higher = more potent)": -0.973}, {"sequence": "TTATGTCTGTGCTCCTTCTGAG", "sensor-assay potency score (higher = more potent)": -0.0646}, {"sequence": "TCCACTGTCTTCCTGCTGGGTC", "sensor-assay potency score (higher = more potent)": -1.07}, {"sequence": "CTGCTCTCCACTGTCTTCCTGC", "sensor-assay potency score (higher = more potent)": -1.58}, {"sequence": "TTTTCCTCTGACAGATTCCTCA", "sensor-assay potency score (higher = more potent)": -0.542}, {"sequence": "TCAGAGAACAGGTCTTCACCAA", "sensor-assay potency score (higher = more potent)": 0.187}, {"sequence": "TCCAGCCTGCAGATGAACCTGA", "sensor-assay potency score (higher = more potent)": -0.985}, {"sequence": "TTGTAGGCACCAACCACTCGCA", "sensor-assay potency score (higher = more potent)": -0.926}, {"sequence": "TGCTGCTCTCCACACAGCCATG", "sensor-assay potency score (higher = more potent)": -2.06}, {"sequence": "TTCCTCTGACAGATTCCTCAGC", "sensor-assay potency score (higher = more potent)": -0.103}, {"sequence": "TAGCTCTTCACCATCAGTCTCC", "sensor-assay potency score (higher = more potent)": 0.0115}]}, {"target": "GHRL", "assay": "pooled miR-30 sensor sort-seq; sequence = guide strand", "settings": "shRNA", "values": [{"sequence": "TTCTCTGCTGGACTCTCTGGTG", "sensor-assay potency score (higher = more potent)": -0.904}, {"sequence": "TGAGCTTGTACAACAGTCGTGG", "sensor-assay potency score (higher = more potent)": 0.776}, {"sequence": "TTGATTCCAACATCAAAGGGGG", "sensor-assay potency score (higher = more potent)": 0.299}, {"sequence": "TCTCTGCTGGACTCTCTGGTGT", "sensor-assay potency score (higher = more potent)": -0.98}, {"sequence": "TTCTGCTTGACCTCCATCTTCC", "sensor-assay potency score (higher = more potent)": -0.0657}, {"sequence": "TAGAGCTCGGGGCTGCAGCTTG", "sensor-assay potency score (higher = more potent)": -0.899}, {"sequence": "TTTCTCTGCTGGACTCTCTGGT", "sensor-assay potency score (higher = more potent)": 0.0983}, {"sequence": "TGCTTGACCTCCATCTTCCGGG", "sensor-assay potency score (higher = more potent)": -0.583}, {"sequence": "TTGACCTCCATCTTCCGGGCGG", "sensor-assay potency score (higher = more potent)": -0.454}, {"sequence": "TCTTCGACTCCTTTCTCTGCTG", "sensor-assay potency score (higher = more potent)": -0.622}, {"sequence": "TGTCCTGAAGAAACTTCCCCAG", "sensor-assay potency score (higher = more potent)": -1.03}, {"sequence": "TACTGAACCCCTGACAGCTTGA", "sensor-assay potency score (higher = more potent)": -0.592}]}]}
